Screening results from PubChem.
An excerpt weighted towards active compounds, which were near 0.47% of everything screened.
Mito fusion act: blocks mitochondrial division or promotes mitochondrial fusion; S. cerevisiae fusion-defective mutant growth rescue, CellTiterGlo 48 h; Potency, µM (doses to about 46.1 µM), for the others: top-dose growth rescue (activation), most hits filed as activators; 320,000 tested, 0.23% active; AID 485298; further: % of control where 0% means no effect; nearly all actives have a fitted effect of over 45% in size
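Temperature-sensitive fusion-defective S. cerevisiae (e.g. fzo1-1, mgm1-5) were grown with compound in YPEG medium (3% ethanol, 3% glycerol) for 48 hours at 37C. Growth rescue was measured as viability by CellTiterGlo luminescence after 10 minutes at ambient.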
N370S GC: inhibits or activates N370S mutant glucocerebrosidase. Potency, µM (series often up to 59.4 µM), inactives show top-dose activity change, negative = inhibition, hits mostly inhibitors. P04062. N370S GC spleen homogenate, 4MU-glucoside fluorescence. AID 2101. 330,000 tested, 0.092% active;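 further: 0% = full enzyme activity and -100% = no enzyme basal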
A-T KAP1 phos: potential ataxia-telangiectasia treatments restoring KAP-1 phosphorylation; F2112 A-T fibroblasts, KAP-1 phosphorylation AlphaLISA; neocarzinostatin DNA damage 30 min before lysis; Potency, µM (highest dose often 57.5 µM), for the others: top-dose activation, hits mostly activators; 320,000 tested, 0.19% active; AID 485349; further: % of control where 0% means no effect; nearly all actives have a fitted effect of over 45% in size
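ATM-like activity read as KAP-1 phosphorylation via AlphaLISA donor/acceptor antibody pairs after lysis and 6 hr at 25C. Cells were ATM-null patient fibroblasts (F2112, hTERT), dosed 60 min, then exposed to the DSB inducer NCS for 30 min.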
Eya2 inh: blocks the phosphatase activity of human Eya2. recombinant Eya2, OMFP fluorescence dephosphorylation (OMFP is methylfluorescein phosphate). Potency, µM (highest dose often 76.9 µM), for inactives: at the highest dose activity, negative = inhibition, actives largely listed as inhibitors. 330,000 tested, 0.006% active. AID 488837; further: on the % scale 0 is the no-effect control and ±100 the full control effect
Target sequence (O00167 whole entry, looked up): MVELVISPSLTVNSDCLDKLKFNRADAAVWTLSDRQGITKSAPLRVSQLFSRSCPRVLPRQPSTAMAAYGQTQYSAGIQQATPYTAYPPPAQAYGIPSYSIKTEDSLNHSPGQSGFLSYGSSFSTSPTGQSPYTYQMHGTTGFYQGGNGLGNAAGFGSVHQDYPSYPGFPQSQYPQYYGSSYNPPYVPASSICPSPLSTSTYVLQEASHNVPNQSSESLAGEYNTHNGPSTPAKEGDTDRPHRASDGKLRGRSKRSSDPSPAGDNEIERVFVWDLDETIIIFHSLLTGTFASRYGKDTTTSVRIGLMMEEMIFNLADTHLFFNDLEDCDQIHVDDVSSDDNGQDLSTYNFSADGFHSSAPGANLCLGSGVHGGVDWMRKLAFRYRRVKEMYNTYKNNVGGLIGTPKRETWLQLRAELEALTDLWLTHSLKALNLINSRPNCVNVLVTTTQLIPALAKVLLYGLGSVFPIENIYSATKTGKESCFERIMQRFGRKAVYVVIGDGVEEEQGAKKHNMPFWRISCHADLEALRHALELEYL
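Eya2 (0.2 uM) preincubated 10 min at ambient with compound, then OMFP substrate added at 50 uM; 10 min reaction in 50 mM HEPES pH 7.5, 50 mM NaCl, 5 uM MgCl2, 0.05% BSA, 1 mM DTT. Fluorescence read at Ex 485/Em 525 nm.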
Numbers without * were called inactive; ? = inconclusive; · = no result shown. The call rests on the fitted dose curve; in most records, active means well fitted curve in the direction sought with a large enough effect; inconclusive means small, poorly fitted or top-dose-only effect, or another doubt; inactive means no such curve, though single readings can be large; an effect the other way counts as inactive or inconclusive. Potency means the concentration at half of the fitted maximal effect.

SMILES | Mito fusion act | N370S GC | A-T KAP1 phos | Eya2 inh
CCOc1ccccc1CNC(=O)CN1C(=O)CSc2ccc(S(=O)(=O)N3CCOCC3)cc21 | 2% | -14% | -6% | -13%
Cc1ccc(-c2nc(Nc3cccc(O)c3)c3ccccc3n2)cc1 | ? | ? | -5% | -14%
CCOC(=O)c1ccccc1NC(=O)CSc1nnc(Cc2cccn2C)n1-c1ccc(F)cc1 | 3% | 22% | 0% | 13%
COCCNC(=S)N(CCO)Cc1cc2cc3c(cc2[nH]c1=O)OCO3 | 6% | ? | -3% | 7%
Cc1cccc2c(N=O)c(O)[nH]c12 | 0% | -3% | 3.2µM* | -7%
CCN1CCCC1CNS(=O)(=O)c1ccc(Br)cc1 (stereo unspecified) | 18% | -32% | 2.8µM* | 10%
COc1ccc(N/C=C/C(=O)c2cc(OC)c(OC)c(OC)c2)cc1 | -4% | -3% | 0% | -19%
Cc1cccc(CNc2ccnc(-c3ccccc3C(F)(F)F)n2)c1 | · | 14µM* | · | ·
CC(C)=CCN1CCN(Cc2nc(-c3ccc(F)cc3)cs2)CC1CCO (stereo unspecified) | -6% | -25% | 1% | 22%
COc1ccc(N(CCC#N)C(=O)/C(C#N)=C\c2cccs2)cc1 | -2% | -2% | 3.2µM* | -5%
CCOC(=O)C1=C(O)C(=O)NC(c2ccccc2)=C(OC2CCCCC2)C1 | 10µM* | 7% | 0% | -1%
c1ccc(CN2CCC(Nc3nc(-c4cccs4)nc4ccccc34)CC2)cc1 | ? | 10µM* | -5% | -17%
Cc1ccc(C)c(N2CCN(S(=O)(=O)c3ccc4[nH]c(=O)c(=O)[nH]c4c3)CC2)c1 | 2% | 13µM* | -4% | -14%
O=C(/C=N/O)NCCCN1CCOCC1 | -11% | 7% | 6% | -2%
CCn1c(COc2ccc(Cl)cc2)nnc1SC1CCc2ccccc2C1=O (stereo unspecified) | 18µM* | 4% | 6% | 2%
CC1CCN(C2CCN(S(=O)(=O)c3ccc(C(F)(F)F)cc3)CC2)CC1 | 11µM* | -12% | 5% | -2%
Cc1ccc(C(=O)/C=C/C(=O)c2ccc(C)cc2)cc1 | -5% | 8% | 25µM* | -6%
COC(=O)N1C(=O)[C@](Cc2ccccc2)(c2ccccc2)N1C(=O)OC | 2% | -15% | 40µM* | 3%
CN1CCN(CC#CCC(O)(c2ccccc2)c2ccccc2)CC1 | -3% | -7% | 40µM* | 5%
O=C(OCC(=O)N1CCc2ccccc2C1)c1ccc(Cl)c([N+](=O)[O-])c1 | 4% | · | -4% | 2%
COCCN(C(=S)Nc1ccccc1C)C(C)c1ccco1 (stereo unspecified) | -7% | 5% | 32µM* | -7%
O=C(O)Cc1ccc(OCCNC[C@H](O)c2ccccc2)cc1 | · | 0% | · | ·
CC(C)(C)c1ccc(C(=O)NC2CCN(Cc3ccccc3)CC2)cc1 | 35µM* | -19% | -9% | 8%
COc1ccc(-c2cc(C(=O)Nc3cc(Cl)ccc3OC)no2)cc1 | -16% | -1% | -9% | 9%
c1ccc(-c2nc(NCc3cccs3)c3ccccc3n2)cc1 | 13% | ? | 10% | 6%
SMILES | Mito fusion act | N370S GC | A-T KAP1 phos | Eya2 inh
OCCC1CN(Cc2nc(-c3ccccc3)cs2)CCN1Cc1ccc(F)cc1 (stereo unspecified) | 11µM* | -17% | 8% | -3%
O=S(=O)(NC(=NC1CCCCC1)c1ccccc1F)c1ccccc1 | 0.63µM* | 1% | 5% | -6%
COC(=O)[C@@]12CCCCN1[C@H](c1ccc(-c3ccc(F)cc3)c(OC)c1)[C@H]1C(=O)N(C)C(=O)[C@H]12 | · | · | 16% | -7%
COc1ccc(CNC(=O)CN2C(=O)CSc3ccc(S(=O)(=O)N4CCOCC4)cc32)c(OC)c1 | 4% | -12% | 7.1µM* | -10%
CC(C)CN1CCC(=O)N([C@H](CSc2ccccc2)Cc2ccccc2)CC1 | -3% | -7% | 1% | 0%
COc1ccc(/C=C/C(=O)N(C)CC(=O)Nc2cccc(F)c2)cc1S(=O)(=O)N1CCCCC1 | -4% | -5% | -2% | 22%
Oc1cccc(Nc2nc(-c3ccccc3Cl)nc3ccccc23)c1 | -22% | 1µM* | 4% | 0%
CN(C)c1ccc(C(=C2C=CC(=[N+](C)C)C=C2)c2ccc(N(C)C)cc2)cc1 | · | 3.2µM* | · | ·
CC(=O)c1ccc(NC(=S)Nc2cccc3cnccc23)cc1 | -1% | -4% | 40µM* | 7%
CC(OC(=O)c1ccccc1Nc1ccc(SC(F)F)cc1)C(N)=O (stereo unspecified) | 14µM* | 3% | 3% | -14%
COc1ccc(C2C3C(C)=NN=C3CC(C)(O)C2C(C)=O)cc1 (stereo unspecified) | 1% | 6% | -2% | 6%
COC(=O)[C@@]12CCCCN1[C@H](c1ccc(-c3ccc(OC)cc3)c(OC)c1)[C@@H]1C(=O)N(C)C(=O)[C@@H]12 | 13µM* | 1% | 2% | -5%
Cc1ccc2c(c1)c1c(n2CC(O)CNC(CO)(CO)CO)CCCC1 (stereo unspecified) | -7% | 11µM* | 30% | 0%
O=S(=O)(c1cc(Cl)ccc1Cl)N1CCN(Cc2ccc3c(c2)OCO3)CC1 | 1% | -10% | 12% | -1%
Cc1ccc(C)c(N2CCN(S(=O)(=O)c3ccc4c(c3)CCC(=O)N4)CC2)c1 | 5% | -12% | 0% | -12%
O=S(=O)(Nc1c(S(=O)(=O)c2ccccc2)c2nc3ccccc3nc2n1C1CCCCC1)c1ccccc1 | -7% | 6% | 8% | 6%
O=C(NC(CC1CCCCC1)C(=O)O)c1ccccc1 (stereo unspecified) | -1% | · | 25µM* | -17%
Cc1c(C(=O)NC2CCN(Cc3ccccc3)C2)oc2c(Cl)cccc12 (stereo unspecified) | 3.5µM* | -27% | -3% | -5%
O=C(NCc1ccc2c(c1)OCO2)c1ccc(CSCc2ccc(Cl)cc2)o1 | 18µM* | 9% | 3% | 3%
Cc1ccc(NC2CC(=O)N(c3ccc(N4CCCCC4)cc3)C2=O)cc1 (stereo unspecified) | -1% | 4% | -4% | -3%
CCCCc1cc(=O)oc2cc(OCC(=O)NCCN3CCOCC3)c(Cl)cc12 | 10% | -4% | -5% | -3%
Cc1scc(C(=O)N/N=C/c2ccc(Cl)s2)c1C | 13µM* | -9% | -2% | -13%
O=C(NC1CCN(Cc2ccccc2)CC1)c1ccccc1 | 15% | -4% | -11% | 15%
Cc1cccc(NC(=S)NNC(=O)COc2ccc(Cl)cc2Cl)c1 | 22µM* | 10% | -2% | -41%
CCn1c(SCC(=O)Nc2cc(C)ccc2C)nc2c(c1=O)SC(C)C2 (stereo unspecified) | 1% | 25% | -3% | -28%
COc1ccc([C@H]2CC(=O)C=C(c3cc(Cl)ccc3OC)C2)cc1 | ? | · | 12% | 5%
COc1ccc(C(=O)c2oc3ccc(OC)cc3c2NC(C)=O)cc1 | -6% | -1% | 0% | 16%
CCOc1ccc(C(=O)c2cc3ccc(O)cc3oc2=O)cc1 | 2% | -8% | -7% | -1%
O=C(CN1C(=O)c2ccccc2C1=O)NCCc1c[nH]c2ccc(Cl)cc12 | -4% | -4% | 5% | -3%
